Screens deposited in PubChem by National Center for Advancing Translational Sciences (NCATS).
An excerpt weighted towards active compounds, which were near 9.4% of everything screened.
SMN2 splice up – increases expression of the SMN2 splice variant; HEK293 SMN2-luciferase splicing reporter, luminescence, 30-36 h; Potency, µM (series often up to 46.1 µM), for the others: at the top dose activity change, positive = activation, usual class: activators; 2.8% of 210,000 active; AID 1458; further: % of control where 0% means no effect; nearly all actives have a fitted effect of over 55% in size
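HEK293 cells carry an SMN2 minigene-luciferase reporter in which exon 7 inclusion puts luciferase in frame. Cells were seeded at 2000 cells/well, attached for 10-12 hours, then exposed to compounds for 30-36 hours at 37C before ONE-Glo luminescence.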
ELG1 genotoxic – genotoxicity induction in ELG1-luciferase HEK293T cells; HEK293T ELG1-luciferase reporter, luminescence, 16 h; 1.3% of 330,000 active; Potency, µM (highest dose often 46 µM), without a hit: at the highest dose activity change, positive = activation, most hits filed as activators; further: % of control where 0% means no effect; nearly all actives have a fitted effect of over 60% in size
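Genotoxicity was scored as increased ELG1-luciferase reporter signal, measured by ONE-Glo luminescence (30 min, room temperature). Compound or vehicle exposure of the HEK293T reporter cells lasted 16 hr at 37°C.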
ELG1 DNA repair – ELG1-dependent DNA repair inhibition; 2.3% of 330,000 active; Potency, µM (doses to about 46.1 µM), inactives show at the highest dose activity change, negative = inhibition, most hits filed as inhibitors; HEK293T ELG1-luciferase reporter, luminescence, 16 h; DNA damage induced by 5-fluorouridine; further: on the % scale 0 is the no-effect control and ±100 the full control effect; nearly all actives have a fitted effect of over 55% in size
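In this reporter screen, reduction of luminescence relative to DMSO vehicle indicated activity. Compounds and 5-fluorouridine were added together to 2,000 cells per well, incubated for 16 hr at 37 °C, then developed with ONE-Glo.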
Rab9 prom act – Rab9 promoter activation; Huh7 Rab9 promoter-luciferase reporter, luminescence, 24 h; AID 485297; 2.8% of 320,000 active; Potency, µM (top dose mostly 9.22 µM), for the others: at the top dose activation, negative = inhibition, usual class: activators; further: % of control where 0% means no effect; nearly all actives have a fitted effect of over 60% in size
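Quantitative HTS format; Huh7 Rab9-luciferase reporter cells (1500/well) receive compound 2 h post-plating, incubate 24 h at 37 °C, then get luciferase reagent for 10 min before luminescence reading.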
FLuc modulator – inhibits or activates purified firefly luciferase, miR-21 counter-screen | purified FLuc, Km substrates, luminescence inhibition | P08659 | Potency, µM (top dose mostly 57.5 µM), inactives show at the top dose activity change, negative = inhibition, actives largely listed as inhibitors | 6.9% of 360,000 active | AID 588342;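 further: plate controls were vehicle for no effect and reference inhibitor for full effect; nearly all actives have a fitted effect of over 55% in size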
Target sequence (P08659 whole entry, looked up): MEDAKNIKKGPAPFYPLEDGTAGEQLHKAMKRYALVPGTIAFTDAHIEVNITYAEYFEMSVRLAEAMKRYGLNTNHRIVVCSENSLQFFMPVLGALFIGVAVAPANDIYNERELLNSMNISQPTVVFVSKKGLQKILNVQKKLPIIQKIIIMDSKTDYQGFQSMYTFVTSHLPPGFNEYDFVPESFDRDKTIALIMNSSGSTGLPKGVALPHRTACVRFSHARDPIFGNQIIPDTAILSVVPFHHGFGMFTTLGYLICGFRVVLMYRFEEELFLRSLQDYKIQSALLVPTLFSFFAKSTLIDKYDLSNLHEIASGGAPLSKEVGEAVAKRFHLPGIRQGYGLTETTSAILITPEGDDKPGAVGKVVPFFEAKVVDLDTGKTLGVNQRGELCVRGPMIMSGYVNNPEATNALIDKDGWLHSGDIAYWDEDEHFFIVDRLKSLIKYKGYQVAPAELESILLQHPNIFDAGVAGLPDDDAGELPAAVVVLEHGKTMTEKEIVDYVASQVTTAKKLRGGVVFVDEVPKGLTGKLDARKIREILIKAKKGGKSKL
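Biochemical qHTS of compounds, final roughly 60 µM downward over six points, against 10 nM purified firefly luciferase using Km concentrations of substrates (10 uM D-luciferin, 10 uM ATP) in Tris acetate pH 7.5 buffer; luminescence output.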
NPC1 promoter act – activators of NPC1 promoter; Huh7 NPC1 promoter luciferase reporter, 24 h; 2.4% of 320,000 active; Potency, µM (series often up to 9.22 µM), for the others: top-dose activation, hits mostly activators; further: % of control where 0% means no effect; nearly all actives have a fitted effect of over 60% in size
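Stable NPC1-promoter luciferase Huh7 line; cpd (DMSO) 24 h, 37 °C, 5% CO2; Amplite luciferase reagent 10 min RT; luminescence readout. qHTS format.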
* marks the source's active call; other numbers are inactive results; ? = inconclusive; nt = no result shown; [ ] = another dose, or the depositor's remark. The call rests on the fitted dose curve; in most records, active means well fitted curve in the direction sought with a large enough effect; inconclusive means small, poorly fitted or top-dose-only effect, or another doubt; inactive means no such curve, though single readings can be large; an effect the other way counts as inactive or inconclusive. Potency means the concentration at half of the fitted maximal effect.

SMILES	SMN2 splice up	ELG1 genotoxic	ELG1 DNA repair	Rab9 prom act	FLuc modulator	NPC1 promoter act
Cc1c(O)ccc(C(=O)COc2ccccc2F)c1O	-16.8%	?	?	5.0%	21.3µM*	15.3%
O=C(CSc1nnc(-c2ccccn2)o1)Nc1ccc(F)cc1	nt	?	?	?	5.9%	2µM*
COc1ccc2c(=O)c(CC(=O)O)coc2c1	3.5%	nt	nt	nt	nt	nt
COc1ccc(S(=O)(=O)NCCc2csc3nc(-c4ccc(Cl)cc4)nn23)cc1C	nt	nt	nt	nt	5.9%	nt
CCN(CC(=O)Nc1ccccc1OC)C(=O)c1ccc(NS(=O)(=O)c2ccc(C(C)=O)cc2)cc1	nt	-3.0%	1.5%	-4.1%	1.4%	-4.5%
CCCN(CCC)Cc1c(C(=O)N/N=C/C(C)=C\c2ccccc2)nnn1-c1nonc1N	nt	-22.7%	?	0.3%	-14.8%	-5.6%
CCCC(=O)NC1CC(=O)N(c2ccc3c(c2)OCCO3)C1 (centres undefined)	nt	nt	nt	nt	-1.6%	nt
CCN(CC)C(=O)c1ccc(-c2cccs2)s1	nt	?	?	3.55µM*	10.7µM*	2.51µM*
Cc1[nH]n(-c2ccccc2)c(=O)c1N=Nc1ccc(C(=O)O)cc1	nt	12.4%	?	28.3%	7.57µM*	23.5%
Cc1cccc(NC(=O)COc2ccc3c(c2)CCC3)n1	nt	17.5%	?	?	10.7µM*	24.9%
N/C(=N\OC(=O)c1cc(Cl)ccc1Cl)c1ccccn1	5.01µM*	?	?	5.01µM*	1.51µM*	?
COc1cc(C/C=C\c2ccccc2)c(OC)cc1O	-2.1%	nt	nt	nt	nt	nt
COC(=O)C(Cc1ccc(OC(=O)c2ccc(C)cc2)cc1)N1Cc2ccccc2C1=O (centres undefined)	15.8µM*	9.0%	?	?	?	?
O=C(CC1NCCNC1=O)Nc1ccc2c(c1)OCCO2 (centres undefined)	7.4%	3.8%	9.0%	-0.7%	1.8%	-3.1%
Cc1nnsc1C(=O)Nc1ccc(S(=O)(=O)N2CCCCC2)cc1	nt	-0.6%	11.6µM*	-11.2%	0.3%	0.1%
Cc1cccc(Nc2nc(-c3ccccc3)c3cc(C)ccc3n2)c1	6.2%	nt	nt	nt	1.6%	nt
CCOc1ccccc1NC(=O)c1cnn2c(C(F)F)cc(-c3ccccc3)nc12	3.1%	nt	nt	nt	4.6%	nt
COc1ccc(N2CC(NC(=O)C(=O)c3c[nH]c4ccccc34)CC2=O)cc1 (centres undefined)	nt	nt	nt	nt	2.6%	nt
COc1ccccc1NC(=O)C1=C(C)Nc2nc(-c3ccco3)nn2C1c1cccc(C)c1 (centres undefined)	-5.8%	nt	nt	nt	-6.5%	nt
Cc1ccc(/C(N)=N/OC(=O)CCc2ccccc2)cc1	nt	?	?	9.3%	15.1µM*	21.3%
O=C(NCCc1ccccc1)c1cc2ncc(Br)cn2n1	?	16.4µM*	?	?	?	23.9%
Cc1ccc(O)c(-c2cc(C(=O)Nc3cccnc3)[nH]n2)c1	nt	?	?	2.24µM*	5.36µM*	2.82µM*
CC(C)CC(=O)Nc1cccc(-c2nc3ccccc3[nH]2)c1	?	-2.0%	-0.2%	-5.8%	16.9µM*	2.4%
Cc1nc(NC(=O)c2csc3ccccc23)sc1C	7.94µM*	?	?	1.26µM*	0.849µM*	?
C/C(=N\Nc1ccc(C(=O)O)cc1)c1ccc(Cl)s1	nt	8.4%	?	0.282µM*	0.953µM*	0.398µM*
SMILES	SMN2 splice up	ELG1 genotoxic	ELG1 DNA repair	Rab9 prom act	FLuc modulator	NPC1 promoter act
O=C(O)c1ccc(/C=N\N=C2c3ccccc3-c3ccccc32)cc1	-10.4%[9.22 µM]	nt	nt	nt	nt	nt
COc1ccc(Cc2nc3ccc(C(=O)NCCc4ccc(OC)c(OC)c4)cc3o2)cc1	nt	nt	nt	nt	1.5%	nt
O=S(=O)(c1ccccc1)n1ccc(-c2cnc(-c3ccccc3)s2)n1	46.3%	?	?	?	15.1µM*	?
CCOC(=O)N1CCN(C(=O)CNC(=O)c2nn(-c3ccc(OC)c(OC)c3)c(=O)c3ccccc23)CC1	nt	-11.4%	?	11.5%	6.75µM*	-0.2%
Oc1ccccc1-c1nnc(-c2ccc(C(F)(F)F)cc2)o1	4.5%	?	?	6.1%	?	6.7%
Cc1ccc(OC(=O)c2ccc3snnc3c2)cc1	-16.5%	3.2%	16.8%	-0.1%	9.53µM*	2.6%
Cc1c(C(=O)N2CCN(c3ccccc3)CC2)sc2ncnc(N3CCC(C)CC3)c12	-43.8%	-0.8%	7.4%	-5.1%	4.0%	-1.3%
CCOC(=O)C1(Cc2cccc(Cl)c2)CCCN(C(=O)c2cccnc2)C1 (centres undefined)	nt	-1.0%	12.4%	-7.8%	-0.7%	-3.5%
O=C(/C=C/c1ccc(OC(F)F)cc1)Nc1cccc(S(=O)(=O)N2CCOCC2)c1	nt	-27.8%	23.1µM*	1.9%	4.78µM*	14.8%
COc1cc(/C=N/Nc2nc3ccccc3[nH]2)cc(Br)c1OCC(=O)N(C)C	-22.5%	-9.8%	?	-4.0%	23.9µM*	-6.6%
Cc1ccc(C(=O)Nc2ccc3cn[nH]c3c2)cc1S(=O)(=O)N1CCCCC1	0.6%	14.7%	?	?	21.3µM*	?
O=C(Nc1ccccc1)N1CC2(CCN(C(=O)c3ccncc3)CC2)C1	-4.0%	nt	nt	nt	nt	nt
COc1ccc(-n2cc(-c3ccccc3)c3c(N4CCOCC4)ncnc32)cc1	-29.3%	-15.8%	?	0.7%	?	1.2%
O=C(O)CSc1nc(-c2cccs2)cc(C(F)(F)F)n1	-5.6%	-0.3%	-14.5%	5.7%	-13.5%	-3.8%
O=C(N/N=C/c1ccc2ncccc2c1)c1cccc([N+](=O)[O-])c1	nt	1.8%	0.0%	13.7%	3.38µM*	13.8%
N/C(=N\N=C/c1ccc(Br)cc1)N/N=C\c1ccc(Br)cc1	-8.3%	2.1%	14.4%	?	10.7µM*	1.3%
Cc1nnc(NC(=O)CSCc2cc(=O)c3ccccc3[nH]2)s1	nt	nt	nt	-2.3%	-1.5%	-5.0%
COc1ccc(C)cc1NC(=O)c1cc(S(=O)(=O)N2CCCCC2)ccc1N1CCOCC1	nt	0.3%	14.6µM*	11.6%	nt	-1.5%
COc1cc(OC)c(N(C)S(=O)(=O)c2cccc(C(=O)OCc3c(C)noc3C)c2)cc1Cl	-10.8%	-11.0%	18.3µM*	0.2%	-4.4%	-7.4%
COc1cc(Br)cc(/C=C/c2ccc3cccc(O)c3n2)c1O	nt	13.5%	7.3µM*	6.4%	?	7.3%
COc1cc(OC)cc(C(=O)O/N=C(\N)c2ccncc2)c1	-2.1%	-1.6%	27.6%	-2.0%	?	2.1%
COc1ccccc1N1CCN(C(=O)c2cc3c(=O)oc4ccc(C)cc4c3s2)CC1	-4.4%	nt	nt	nt	-13.0%	nt
COC(=O)c1cc(N=Nc2c(C)[nH]c3ccccc23)cc(C(=O)OC)c1	nt	1.6%	0.6%	-9.4%	-1.3%	0.4%
